{
  "source": "PubChem BioAssay (NCI)",
  "note": "This is part of a sample that, as a whole, favours compounds with a hit. Of some 83,000 tested, about 20% had one in any assay.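 A percent growth of 40 corresponds to 60% growth inhibition; 0 means no net growth; -100 means all cells died. Active threshold: below 10.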 Values without a mark were called inactive. Active and inactive are the calls of the source.",
  "data": [
    {"tested_on": "HL-60(TB) leukemia", "assay": "NCI-60 one-dose screen, 48 h (100 = growth as untreated, 0 = no growth, -100 = all killed)", "conditions": "10 µM unless noted", "values": [
      {"compound": "CSc1nc(N)c(NS(=O)(=O)c2ccc(C(C)=O)cc2)c(=O)[nH]1", "growth": "108%"},
      {"compound": "COc1cc(-c2nc3ccc(C)cc3[nH]2)ccc1OCC(=O)N=Nc1c(O)[nH]c2ccccc12", "growth": "-34.3% (active)"},
      {"compound": "O=C1NC(=Nc2ccc(O)cc2)S/C1=C\\c1cccs1", "growth": "-4.12% (active)"},
      {"compound": "COC(=O)c1c(C)c2n(c1C)C(=O)C(c1ccccc1)=C2", "growth": "67%"},
      {"compound": "Oc1ccccc1/C=N/NC(=S)NC1CC2C=CC1C2", "note": "(stereo not given)", "growth": "58.3%"},
      {"compound": "COc1cc(-c2c3sc(=O)[nH]c3nc3c2c(=O)[nH]n3C(C)C)cc2c1OCO2", "growth": "116%"},
      {"compound": "COc1ccc2cc(-c3nc4ccc(C)cn4c3NCc3ccco3)c(=O)[nH]c2c1", "growth": "67.5%"},
      {"compound": "COc1ccc(-c2cc(/C=C/C(=O)c3cc(OC)c(OC)c(OC)c3)[nH]n2)cc1OC", "growth": "-22.9% (active)"},
      {"compound": "CCN(CC)c1ccc(N=Nc2cc(Cl)ccc2Cl)c(NC(=O)CCC(=O)O)c1", "growth": "119%"},
      {"compound": "Cc1cc(-c2ccc(N=Nc3c(C)nn(-c4ccc(S(=O)(=O)O)cc4)c3O)c(C)c2)ccc1N=Nc1ccc(O)c(C(=O)O)c1", "growth": "99%"},
      {"compound": "COC(=O)c1nc(-c2ccc(C)cc2)oc1Sc1ccc(C)cc1", "growth": "91.4%"},
      {"compound": "Cn1ccc(Nc2nccc(Oc3ccc(C(=O)Nc4cccc(F)c4)c(Cl)c3)n2)c1", "growth": "95.4%"},
      {"compound": "Nc1ccc(C(=O)/C=C/c2ccccc2)cc1", "growth": "27.4%"},
      {"compound": "COC(=O)/C(=C\\c1ccc(OC)cc1)C(=O)N1c2ccccc2Sc2ccccc21", "growth": "16.5%"},
      {"compound": "CO/N=C(/C(=O)NC1C(=O)N2C(C(=O)O)=C(COC(N)=O)CSC12)c1ccco1", "note": "(stereo not given)", "growth": "109%"},
      {"compound": "COc1cccc(C=Nc2cc(C(C)C)c(O)cc2C)c1O", "growth": "85.9%"},
      {"compound": "O=C(Nc1nc2ccc(C(F)(F)F)cc2s1)c1cc(Cl)ccc1O", "growth": "-54.4% (active)"},
      {"compound": "CCN1CCN(CCOc2ccc(CNc3ccc4nc(CCC5CCCCC5)[nH]c4c3)cc2)CC1", "growth": "-12.7% (active)"},
      {"compound": "COc1ccc(OC)c(/C=C/c2nnc(Nc3ccccc3)o2)c1", "growth": "75.7%"},
      {"compound": "N#CCCCCCn1c2ccccc2c2c3c(c4c5ccccc5n(CCCCCC#N)c4c21)C(=O)N(O)C3=O", "growth": "64.3%"},
      {"compound": "CNC(=S)N/N=C/CSC/C=N/NC(=S)NC", "growth": "85%"},
      {"compound": "O=C(Nc1ccc(Cl)c(Cl)c1)OCn1ncc2ccc([N+](=O)[O-])cc21", "growth": "96.3%"},
      {"compound": "CN1C(=O)CCC(N2C(=O)c3cccc(NCCOCCOCCNC(=O)c4cc5c(o4)C(=O)c4ccccc4C5=O)c3C2=O)C1=O", "note": "(stereo not given)", "growth": "0.337% (active)"},
      {"compound": "CCCCNCCCCCNc1cc(OC)cc2cccnc12", "growth": "67.5%"},
      {"compound": "COC(=O)Nc1nc2ccc(C(=O)c3cccs3)cc2[nH]1", "growth": "-45.1% (active)"},
      {"compound": "NC(CC(N)C(=O)O)C(=O)O", "note": "(stereo not given)", "growth": "110%"},
      {"compound": "COc1ccc(C(=O)NNc2nc(Cl)nc(N3CCN(C(c4ccccc4)c4ccccc4)CC3)n2)cc1", "growth": "21.3%"},
      {"compound": "Cc1c(-c2ccc(O)cc2)n(Cc2ccc(OCCN3CCCCCC3)cc2)c2ccc(O)cc12", "growth": "74.6%"},
      {"compound": "CN1C(=O)N(C)C2C1NN=c1s/c(=C\\c3ccccc3)c(=O)n12", "note": "(stereo not given)", "growth": "16.9%"},
      {"compound": "Nc1nc2c(ncn2C2OC3COP(=O)(O)OC4C(COP(=O)(O)OC2C3O)OC(n2cnc3c(N)ncnc32)C4O)c(=O)[nH]1", "note": "(stereo not given)", "growth": "103%"},
      {"compound": "Cc1cc(Nc2nc(N3CCN(C)CC3)nc3ccccc23)n[nH]1", "growth": "96.6%"},
      {"compound": "CCOC(=O)c1c(C)nc2ccccc2c1/C=C/c1ccc(F)cc1", "growth": "85.7%"},
      {"compound": "COc1cccc(-c2nnc(COc3ccc(-c4nc5ccccc5[nH]4)cc3OC)o2)c1", "growth": "103%"},
      {"compound": "Nn1c(-c2ccc(Cl)cc2)nc2c(-c3ccc(Cl)cc3)nc3ccc(Cl)cc3c2c1=O", "growth": "43.4%"},
      {"compound": "Cc1ncc(C(=O)Nc2ccc(CN3CCN(C)CC3)c(C(F)(F)F)c2)cc1C#Cc1ccc(N)nc1", "growth": "17.6%"},
      {"compound": "Fc1ccc2[nH]cc(-c3nc(-c4c[nH]c5ncccc45)cs3)c2c1", "growth": "14%"},
      {"compound": "Cc1cc(Nc2nc(-c3ccncc3)nc3ccccc23)n[nH]1", "growth": "49.1%"},
      {"compound": "CC(=O)CC(=O)c1ccccc1.[Cu+2]", "growth": "67.2%"},
      {"compound": "C[n+]1c2ccccc2nc2ccccc21", "growth": "13.3%"},
      {"compound": "O=C1C(=O)N(CCCCn2cc(-c3ccccc3)nn2)c2ccccc21", "growth": "118%"}
    ]}
  ]
}
